# Screening results (PubChem BioAssay)
# ELG1 repair inh: qHTS screen for small molecules that inhibit ELG1-dependent DNA repair in human embryonic kidney (HEK293T) cells expressing luciferase-tagged ELG1; HEK293T ELG1-luciferase reporter, luminescence, 16 h; DNA damage induced by 5-fluorouridine; Potency, µM (top dose mostly 46.1 µM), without a hit: top-dose activity change, negative = inhibition, most hits filed as inhibitors; actives 2.3% (n = 330,000); further: potency means the concentration at half of the fitted maximal effect; nearly all actives have a fitted effect of over 55% in size
#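 In this reporter screen, reduction of luminescence relative to DMSO vehicle indicated activity. Compounds and 5-fluorouridine were added together to 2,000 cells per well, incubated for 16 hr at 37 °C, then developed with ONE-Glo.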
# DT40 TDP1 CPT: qHTS for Inhibitors of human tyrosyl-DNA phosphodiesterase 1 (TDP1): qHTS in cells in presence of CPT; chicken DT40 Tdp1-/-;hTDP1 cells + 20 nM CPT, ATP luminescence, 48 h; Potency, µM (highest dose often 46.2 µM), inactives show top-dose activity change, negative = growth inhibition, most hits filed as inhibitors; actives 12% (n = 420,000); AID 686979, 2013; further: potency means the concentration at half of the fitted maximal effect; nearly all actives have a fitted effect of over 55% in size
#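 Cell growth measured by CellTiter-Glo luminescence after a minimum 48 h, 37 C compound exposure with 20 nM CPT in Tdp1-knockout DT40 cells stably expressing hTDP1, seeded 400/well; qHTS titration format.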
# DT40 TDP1 no CPT: qHTS for Inhibitors of human tyrosyl-DNA phosphodiesterase 1 (TDP1): qHTS in cells in absence of CPT. AID 686978, 2013. DT40 Tdp1-/- hTDP1 cells, no CPT, ATP luminescence, 48 h. actives 15% (n = 420,000). Potency, µM (top dose mostly 46.2 µM), inactives show top-dose activity change, negative = growth inhibition, usual class: inhibitors; further: potency means the concentration at half of the fitted maximal effect; nearly all actives have a fitted effect of over 55% in size
#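 No-CPT arm: Tdp1-/-;hTDP1 DT40 cells (400/well) plus compounds, incubated ≥48 hr at 37 °C. Readout CellTiter-Glo luminescence.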
# HT1080 IDH1KD tx: qHTS for induction of synthetic lethality in tumor cells producing 2HG: qHTS for the HT-1080-IDH1KD cell line; AID 686971, 2013; actives 2% (n = 360,000); HT-1080 IDH1 knockdown viability, ATP luminescence, 48 h; Potency, µM (series often up to 46.1 µM), without a hit: at the highest dose activity, negative = toxicity, actives largely listed as cytotoxic;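 further: potency means the concentration at half of the fitted maximal effect; 0% = DMSO wells and -100% = cell-free medium wells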
#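 Knockdown cells (IDH1KD HT-1080) received compounds 2 h after plating at 750 cells/well and were kept 48 h at 37 °C in 5% FBS RPMI. A CellTiter-Glo luminescence read gave % activity for curve fitting.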
# IL-1B inflam inh: qHTS for Inhibitors of Inflammasome Signaling: IL-1-beta AlphaLISA Primary Screen; THP-1 LPS/ATP IL-1B secretion, AlphaLISA, 16 h; hits give low values; actives 4.7% (n = 360,000); AID 743279, 2014; activity change, % at 57.5 µM; in the data active means activity change below about -50%; inconclusive means mostly about -30% to -49%
#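 Secreted IL-1B measured by AlphaLISA bead assay after 16 h compound exposure of THP-1 cells; compounds (final up to 57.5 uM) added 1 h before LPS (250 ng/mL) and ATP (1.25 mM) stimulation; lower signal means less secretion.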
# HT1080NT lethal: qHTS for induction of synthetic lethality in tumor cells producing 2HG: qHTS for the HT-1080-NT fibrosarcoma cell line | HT-1080-NT fibrosarcoma viability, CellTiter-Glo ATP luminescence, 48 h | Potency, µM (highest dose often 46.1 µM), without a hit: at the top dose activity, negative = less viability, actives largely listed as cytotoxic | actives 1.6% (n = 360,000);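 further: NT is the 2HG producing partner of a matched IDH1 knockdown line; potency means the concentration at half of the fitted maximal effect; 0% = DMSO-treated cells and -100% = media-only wells without cells; nearly all actives have a fitted effect of over 55% in size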
#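 HT-1080-NT; 750 cells/well; 5% FBS RPMI; 48 h compound, 37 degrees C; CellTiter-Glo luminescence; curve fitting and curve-class assignment.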
# The depositor's hits bear a star; ? = inconclusive; · = no result shown; [ ] = remark or other dose. Sampled rows, rich in hits. Any-hit rate of the full collection: about 19%. Unless noted, the call rests on the fitted dose curve; in most records, active means well fitted curve in the direction sought with a large enough effect; inconclusive means small, poorly fitted or top-dose-only effect, or another doubt; inactive means no such curve, though single readings can be large; an effect the other way counts as inactive or inconclusive. Unless noted, on the % scale 0 is the no-effect control and ±100 the full control effect.
SMILES,ELG1 repair inh,DT40 TDP1 CPT,DT40 TDP1 no CPT,HT1080 IDH1KD tx,IL-1B inflam inh,HT1080NT lethal
Cc1[nH]n(C)c(=O)c1C(=O)c1c(-c2ccccc2Cl)noc1C,20%,2%,6%,-27%,-10,-29%
COc1ccccc1CNC(=O)CCCCn1c(=O)c2ccccc2n(Cc2ccccc2C)c1=O,·,5.8µM*,2.9µM*,·,·,·
COC(=O)c1ccc(NC(=O)CN(CCc2ccccc2)S(=O)(=O)c2ccc(OC)cc2)cc1,·,?,21µM*,·,·,·
CCOC(=O)C1CCCN(C(=O)c2cccc(C(F)(F)F)c2)CC1 (stereo not drawn),·,5%,-28%,3%,30,3%
COc1cc(NC(=O)C2C3CCC(O3)C2C(=O)O)cc(OC)c1 (stereo not drawn),?,2%,-14%,?,97,?
CCN1CCN(CCCNC(=O)c2ccc3c(c2)sc2nc(-c4ccc(C)cc4)cn23)CC1,·,1.3µM*,1.3µM*,·,·,·
CC(C)(C)NC(=O)CSc1nc2ccc(Nc3nc(N4CCOCC4)nc(N4CCOCC4)n3)cc2s1,3.3µM*,13µM*,6.5µM*,?,-8,?
CCn1c(N2CCN(C(=O)C34CC5CC(CC(C5)C3)C4)CC2)nc2ccccc21,?,29µM*,26µM*,?,?,?
NC(=O)COC(=O)c1ccccc1OCc1ccc(Cl)cc1,-12%,10%,-12%,-5%,28,0%
O=C(N/N=C/c1cccc([N+](=O)[O-])c1)C1COc2ccccc2O1 (stereo not drawn),-4%,24%,-16%,-3%,-3,-6%
COc1ccc(S(=O)(=O)c2c(N)n(Cc3ccco3)c3nc4ccccc4nc23)cc1,?,18µM*,-86%,-23%,-6,-14%
Nc1[nH]c(C(=O)c2ccccc2)c(-c2ccc([N+](=O)[O-])cc2)c1C(=O)NCCc1c[nH]c2ccccc12,·,23µM*,15µM*,?,-23,?
CCOc1ccccc1N1CC(C(=O)NC2CCCCCC2)CC1=O (stereo not drawn),?,6%,2%,8%,14,-4%
CC(C)c1ccc(OCC(=O)NCC(c2ccc(Cl)cc2)N2CCOCC2)cc1 (stereo not drawn),·,?,18µM*,·,·,·
COc1ccc(CC(=O)NNC(=O)c2nn(Cc3ccccc3)c(=O)c3ccccc23)cc1OC,-3%,-17%,-28%,-6%,42,-27%
CN(C)c1ccc(C=C(c2nnnn2-c2ccccc2)c2nnnn2-c2ccccc2)cc1,12µM*,21µM*,16µM*,5%,-14,7%
N#CCC(=O)Nc1ccc(C(=O)Nc2cccc(S(N)(=O)=O)c2)cc1,-5%,-5%,-4%,0%,22,-3%
CC(=O)c1ccc(S(=O)(=O)N2CCN(c3nc(-c4cccnc4)nc4ccccc34)CC2)cc1,?,21µM*,?,-4%,-13,4%
CCOC(=O)c1ccc(/C=C2\c3ccccc3C(=O)N2c2ccccc2)cc1F,?,18µM*,?,0%,73,-7%
O=C1CN(C(=O)c2cccc(Br)c2)C(c2ccccc2)c2cc(Cl)ccc2N1 (stereo not drawn),·,5.2µM*,?,·,·,·
CC1CCC(NC(=O)c2ccc3c(c2)N(Cc2cccc(F)c2)C(=O)c2ccccc2S3)CC1 (stereo not drawn),·,-20%,?,·,·,·
COCCN(C(=O)c1snc(C(N)=O)c1N)C(C(=O)NC1CCCCC1)c1ccc(OC)c(OC)c1 (stereo not drawn),6%,3%,-26%,2%,-12,0%
CN(C)c1cc[n+](CC(=O)c2ccc(Br)cc2)cc1,9.2µM*,16µM*,?,-1%,16,-13%
CC(C)COP(=O)(OCC(C)C)C(Nc1ccccc1)c1ccc2c(c1)OCO2 (stereo not drawn),?,15µM*,?,-20%,-62*,-9%
O=C(c1ccccc1)C(c1ccccc1)c1ccccc1,27%,3%,-25%,9%,11,15%
SMILES,ELG1 repair inh,DT40 TDP1 CPT,DT40 TDP1 no CPT,HT1080 IDH1KD tx,IL-1B inflam inh,HT1080NT lethal
Cc1ccc(OCc2cc(C(=O)N3CCN(CC(=O)NC(C)C)CC3)no2)cn1,?,-21%,5%,12%,20,13%
CCN(CC)C(=O)C1CCC(CNS(=O)(=O)c2cccc3nsnc23)CC1 (stereo not drawn),-2%,1%,-2%,-1%,20,-1%
CCCCNc1c(-c2cccc(-c3ccc(OC)cc3)c2)nc2ccc(C)cn12,3.2µM*,23µM*,18µM*,?,-100*,?
C#Cc1ccc(CN2CCC(Oc3cc(C(=O)NC4CC4)ccc3OC)CC2)cc1,?,?,?,-1%,-9,0%
Cc1nn(CC(=O)NCc2cccs2)c(=O)c2nn(-c3ccccc3)c(C)c12,12%,11%,11%,10%,-4,2%
N#CCCN(C(=O)COC(=O)C1=NNC(=O)CC1)c1ccccc1,6%,4%,-11%,12%,36,6%
COc1cccc(NC(=O)N(C)C[C@@H]2OCc3cnnn3CCCC(=O)N([C@@H](C)CO)C[C@H]2C)c1,·,?,-15%,-3%,25,6%
Cc1ccc(Cc2c(C3CCCCC3)nc3ccc(C)cn23)cc1,·,18µM*,18µM*,?,-52*,?
Cc1cc(-c2ccc(C(C)C)c(S(=O)(=O)Nc3ccccn3)c2)on1,?,-2%,18%,12%,-4,23%
CC(=O)c1cn(CC(=O)Nc2ccccc2F)c2ccccc12,-4%,18µM*,12µM*,-6%,21,-2%
C/C(=N\NC(=S)NC1CCCCC1)c1ccc(OC(F)F)cc1OC(F)F,-14%,26µM*,26µM*,?,?,?
Cc1ccc(NC(=O)c2sc3nc(-c4cc5ccccc5oc4=O)[nH]c(=O)c3c2C)c(C)c1,·,-12%,-28%,·,·,·
Cc1ccc(S(=O)(=O)CCC(=O)Nc2ccc(Br)cc2C)cc1,·,-25%,-18%,·,·,·
CCCN(CC1CC1)c1nc(C)nc(Nc2c(Cl)cc(Cl)cc2Cl)c1Cl,·,?,?,-11%,24,0%
